Records with an inconclusive call do not appear. The source made the active and inactive calls. The calls were made as follows, unless noted: active = hit-call score of the fitted dose curve at least 0.9, where 1 is the maximum; inactive = score below 0.9.
Key:
[1] = ACEA_ER_80hr: ACEA Biosciences xCELLigence Real-Time Cell Analysis on Estrogen Receptor Agonism for Proliferation (AID 2282667; active = hit-call score of the fitted dose curve at least 0.9, where 1 is the maximum); conditions: T47D proliferation, impedance (xCELLigence), 80 h
How it was run: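 Cell-growth kinetics were measured by impedance in T47D cells treated continuously with compound (top 100 uM final, 1:4 steps, 8 points). Activity at 80 h was scored as signal gain over the DMSO baseline.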

[2] = biological target: CCAAT/enhancer-binding protein beta (Homo sapiens) (UniProt P17676); test: ATG_C_EBP_CIS: Attagene CIS-FACTORIAL HepG2 Assay for human CCAAT/Enhancer Binding Protein (C/EBP) beta (AID 2282927); conditions: HepG2 Attagene cis-factorial transcription factor reporter; actives raise or lower the signal
Chain of CCAAT/enhancer-binding protein beta (Homo sapiens) (P17676 whole entry, looked up, the tested form may be a part): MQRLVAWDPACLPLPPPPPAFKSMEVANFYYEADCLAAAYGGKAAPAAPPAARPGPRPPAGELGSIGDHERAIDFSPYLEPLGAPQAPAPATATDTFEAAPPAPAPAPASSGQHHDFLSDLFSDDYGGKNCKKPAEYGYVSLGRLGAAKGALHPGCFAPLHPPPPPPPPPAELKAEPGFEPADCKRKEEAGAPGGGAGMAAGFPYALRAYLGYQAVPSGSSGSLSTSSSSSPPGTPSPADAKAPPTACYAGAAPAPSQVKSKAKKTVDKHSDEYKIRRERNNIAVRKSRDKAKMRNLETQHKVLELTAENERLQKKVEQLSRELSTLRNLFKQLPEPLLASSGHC
How it was run: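 Chemical-treated HepG2 cells (24 h) bearing cis-regulated reporter constructs were processed for total RNA, then reverse transcription, PCR amplification, fluorescent primer extension and fragment analysis; gain- and loss-of-signal were fitted against DMSO.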

[3] = ATG_CMV_CIS: Attagene CIS-FACTORIAL HepG2 Assay for human CMV (Internal Marker) (AID 2282928); conditions: HepG2 CMV promoter reporter, transcription factor profiling; actives raise or lower the signal;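 also: endpoint acts as a background internal control marker rather than a target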
How it was run: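 HepG2 cells transiently transfected with multiple cis-regulated reporter units; 24 h compound exposure. Reporter mRNA quantified by RT-PCR, 6-FAM primer-extension labeling, HpaI digestion and capillary electrophoresis; bidirectional fitting against DMSO baseline.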

[4] = ATG_DR4_LXR_CIS: Attagene CIS-FACTORIAL HepG2 Assay for human Liver X Receptor (LXR), DR4 submotif (AID 2282929); conditions: HepG2 Attagene DR4 cis-reporter, mRNA transcription; actives raise or lower the signal
How it was run: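 HepG2, transient MRTU transfection, cis-element (DR4) promoter; 24 h compound exposure; total RNA → oligo(dT) RT → PCR → 6-FAM primer extension → HpaI cut → CE. Gain/loss vs DMSO, bidirectional fit.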

[5] = biological target: Aryl hydrocarbon receptor (Homo sapiens) (UniProt P35869); test: ATG_Ahr_CIS: Attagene CIS-FACTORIAL HepG2 Assay for human Aryl Hydrocarbon Receptor (Ahr) (AID 2282930); conditions: HepG2 AhR cis-factorial reporter transcription; actives raise or lower the signal
Chain of Aryl hydrocarbon receptor (Homo sapiens) (P35869 whole entry, looked up): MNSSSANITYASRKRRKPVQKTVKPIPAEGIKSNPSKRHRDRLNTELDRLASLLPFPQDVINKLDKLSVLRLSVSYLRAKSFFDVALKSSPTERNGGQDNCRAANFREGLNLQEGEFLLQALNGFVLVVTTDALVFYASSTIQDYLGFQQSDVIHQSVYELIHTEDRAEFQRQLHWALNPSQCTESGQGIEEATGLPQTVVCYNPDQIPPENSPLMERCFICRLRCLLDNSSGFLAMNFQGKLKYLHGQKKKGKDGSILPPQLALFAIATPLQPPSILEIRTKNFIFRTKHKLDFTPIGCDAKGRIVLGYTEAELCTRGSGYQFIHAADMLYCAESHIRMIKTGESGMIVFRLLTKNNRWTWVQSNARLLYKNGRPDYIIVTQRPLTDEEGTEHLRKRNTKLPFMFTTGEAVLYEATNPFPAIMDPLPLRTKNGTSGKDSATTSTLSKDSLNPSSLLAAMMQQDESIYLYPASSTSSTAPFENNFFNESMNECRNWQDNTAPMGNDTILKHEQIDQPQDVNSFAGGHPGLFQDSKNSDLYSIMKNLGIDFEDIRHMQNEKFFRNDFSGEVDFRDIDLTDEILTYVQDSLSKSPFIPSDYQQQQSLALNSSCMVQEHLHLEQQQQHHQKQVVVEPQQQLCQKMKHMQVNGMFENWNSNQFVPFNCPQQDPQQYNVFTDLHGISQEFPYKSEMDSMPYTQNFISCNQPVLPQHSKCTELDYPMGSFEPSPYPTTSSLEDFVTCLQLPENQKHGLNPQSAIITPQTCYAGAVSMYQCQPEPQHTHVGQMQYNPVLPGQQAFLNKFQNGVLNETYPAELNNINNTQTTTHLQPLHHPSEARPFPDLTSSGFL
How it was run: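 Following 24 h of chemical dosing, transfected HepG2 liver cells with cis-driven reporter units were lysed for RNA; reporter mRNA was quantified via RT-PCR and capillary electrophoresis, and responses fitted bidirectionally from DMSO.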

[6] = ATG_AP_1_CIS: Attagene CIS-FACTORIAL HepG2 Assay for human Activator Protein 1 (AP-1) (AID 2282931); conditions: HepG2 Attagene cis-factorial AP-1 reporter mRNA; actives raise or lower the signal
How it was run: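 Transient MRTU transfection of HepG2 → 24 h chemical treatment → RNA isolation, RT-PCR, 6-FAM labelling, HpaI digest → capillary electrophoresis. Fit: bidirectional, DMSO negative control.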

[7] = ATG_AP_2_CIS: Attagene CIS-FACTORIAL HepG2 Assay for human Activator Protein 2 (AP-2) (AID 2282932); conditions: HepG2 AP-2 cis-reporter, Attagene transcription factor profiling; actives raise or lower the signal
How it was run: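 HepG2 cells were transiently transfected with multiple cis-promoter reporter transcription units and dosed for 24 h. Reporter mRNA was measured by RT-PCR with capillary electrophoresis fluorescence; bidirectional fits relative to DMSO baseline.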

[8] = ATG_BRE_CIS: Attagene CIS-FACTORIAL HepG2 Assay for human Bone Morphogenetic Protein (BMP) Response Element (BRE) (AID 2282933); conditions: HepG2 BMP response element reporter, Attagene transcription factor profiling; actives raise or lower the signal
How it was run: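 Endogenous transcription factor activity at a BMP response element was monitored in transfected HepG2 cells 24 h after dosing. Fluorescent RT-PCR products were resolved by capillary electrophoresis, and activity was fitted in both directions versus DMSO.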

[9] = biological target: Retinoic acid receptor alpha (Homo sapiens) (UniProt P10276); test: ATG_DR5_RAR_CIS: Attagene CIS-FACTORIAL HepG2 Assay for human Retinoic Acid Receptor Alpha (RARE), DR5 submotif (AID 2282934); conditions: HepG2 Attagene cis-factorial RARE DR5 reporter, mRNA; actives raise or lower the signal
Chain of Retinoic acid receptor alpha (Homo sapiens) (P10276 whole entry, looked up): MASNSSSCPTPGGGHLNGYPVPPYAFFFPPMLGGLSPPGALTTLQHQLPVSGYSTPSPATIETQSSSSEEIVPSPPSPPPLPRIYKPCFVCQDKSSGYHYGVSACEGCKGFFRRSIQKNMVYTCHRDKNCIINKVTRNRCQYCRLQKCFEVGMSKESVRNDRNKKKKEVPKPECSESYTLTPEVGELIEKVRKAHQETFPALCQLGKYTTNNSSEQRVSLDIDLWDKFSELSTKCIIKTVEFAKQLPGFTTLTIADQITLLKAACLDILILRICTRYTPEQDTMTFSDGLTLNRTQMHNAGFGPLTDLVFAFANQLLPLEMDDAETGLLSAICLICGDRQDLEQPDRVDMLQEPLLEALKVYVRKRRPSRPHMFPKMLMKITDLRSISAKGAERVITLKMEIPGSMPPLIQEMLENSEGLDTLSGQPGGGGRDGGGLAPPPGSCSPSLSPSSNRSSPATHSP
How it was run: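 Transfected HepG2 reporter cells are exposed to chemicals for 24 h. Then RNA is extracted and the DR5 element reporter transcript is measured by RT-PCR and capillary electrophoresis, with bidirectional curve fitting relative to DMSO.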

[10] = biological target: Transcription factor E2F1 (Homo sapiens) (UniProt Q01094); test: ATG_E2F_CIS: Attagene CIS-FACTORIAL HepG2 Assay for human E2F Transcription Factor 1 (AID 2282935); conditions: HepG2 Attagene cis-reporter, E2F reporter RNA transcripts; actives raise or lower the signal
Chain of Transcription factor E2F1 (Homo sapiens) (Q01094 whole entry, looked up): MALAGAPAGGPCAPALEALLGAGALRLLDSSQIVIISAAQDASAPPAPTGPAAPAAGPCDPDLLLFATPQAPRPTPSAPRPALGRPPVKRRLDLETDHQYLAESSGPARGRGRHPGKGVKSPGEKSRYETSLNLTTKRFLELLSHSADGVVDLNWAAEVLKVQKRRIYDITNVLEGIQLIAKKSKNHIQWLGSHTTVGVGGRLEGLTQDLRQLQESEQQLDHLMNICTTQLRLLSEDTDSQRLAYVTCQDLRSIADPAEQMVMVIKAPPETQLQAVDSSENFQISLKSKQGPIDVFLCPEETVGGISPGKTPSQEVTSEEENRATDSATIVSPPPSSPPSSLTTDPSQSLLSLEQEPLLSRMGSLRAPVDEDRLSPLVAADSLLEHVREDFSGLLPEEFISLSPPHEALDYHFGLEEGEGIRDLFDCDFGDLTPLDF
How it was run: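 HepG2 cells transiently transfected with multiplexed cis-element reporter units, dosed for 24 h. Reporter mRNA measured by RT-PCR, 6-FAM primer-extension labeling, HpaI digestion and capillary electrophoresis; bidirectional fit versus DMSO baseline.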

[11] = ATG_E_Box_CIS: Attagene CIS-FACTORIAL HepG2 Assay for human Enhancer Box (E-box) (AID 2282936); conditions: HepG2 E-box cis-reporter transcription, actives raise or lower the signal
How it was run: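 HepG2 cells transiently transfected with multiplexed cis-element reporter units sensing endogenous transcription factor activity; 24 h compound exposure. Reporter mRNA measured by RT-PCR, 6-FAM primer extension, HpaI digestion and capillary electrophoresis; bidirectional fit versus DMSO.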

[12] = ATG_M_61_CIS: Attagene CIS-FACTORIAL HepG2 Assay for M61 Transcription Factor (Internal Marker) (AID 2282937); conditions: HepG2 Attagene CIS-FACTORIAL M61 internal marker reporter; actives raise or lower the signal
How it was run: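 Human liver HepG2, transient MRTU transfection (cis promoter elements), 24 h compound. Total RNA → oligo(dT) RT → PCR → FAM label → HpaI → CE. Internal background marker; bidirectional fitting, DMSO = baseline.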

[13] = ATG_EGR_CIS: Attagene CIS-FACTORIAL HepG2 Assay for human Early Growth Response 1 (EGR1) (AID 2282938); conditions: HepG2 Attagene CIS-FACTORIAL EGR reporter mRNA; actives raise or lower the signal
How it was run: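 Transient transfection of human HepG2 with multiple cis-regulated reporter units, chemical exposure 24 h, total RNA isolated. Reverse transcription, PCR, fluorescent labelling and capillary electrophoresis quantify reporter transcripts; activity fitted bidirectionally against DMSO.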

[14] = ATG_M_19_CIS: Attagene CIS-FACTORIAL HepG2 Assay for M19 Transcription Factor (Internal Marker) (AID 2282939); conditions: HepG2 Attagene CIS-FACTORIAL M19 internal marker reporter; actives raise or lower the signal
How it was run: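 Background-control endpoint from a multiplexed HepG2 reporter panel. Cells carrying cis-regulated reporter constructs are treated 24 h, then reporter transcripts are amplified, fluorescently labelled and sized by capillary electrophoresis. DMSO defines baseline.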

[15] = ATG_ERE_CIS: Attagene CIS-FACTORIAL HepG2 Assay for Estrogen Response Element (ERE) (AID 2282940); conditions: HepG2 ERE cis-reporter, Attagene RNA transcript; actives raise or lower the signal
How it was run: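 Cells used were human hepatoma HepG2, transfected with multiple reporter transcription units under cis-regulatory promoters. Reporter mRNA, read 24 h post-dosing via fluorescent RT-PCR products on capillary electrophoresis, was fitted bidirectionally relative to DMSO.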

[16] = ATG_Ets_CIS: Attagene CIS-FACTORIAL HepG2 Assay for human Erythroblast Transformation Specific (ETS) (AID 2282941); conditions: HepG2 ETS cis-reporter transcription, actives raise or lower the signal
How it was run: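 HepG2 cells transiently transfected with cis-promoter reporter transcription units were dosed for 24 h; reporter mRNA was measured by RT-PCR, 6-FAM primer extension, HpaI digestion and capillary electrophoresis, with bidirectional fitting against DMSO baseline.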

[17] = ATG_FoxO_CIS: Attagene CIS-FACTORIAL HepG2 Assay for human Forkhead box O (FoxO) (AID 2282943); conditions: HepG2 Attagene cis-reporter, FoxO element, mRNA; actives raise or lower the signal
How it was run: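 24 h chemical exposure, HepG2 with transient cis-MRTU transfection. RNA extraction, oligo(dT) RT, reporter-specific PCR, primer-extension labelling, HpaI digestion, CE fragment analysis; bidirectional fit, DMSO baseline.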

[18] = ATG_GATA_CIS: Attagene CIS-FACTORIAL HepG2 Assay for human GATA Binding Protein (AID 2282944); conditions: HepG2 GATA cis-element reporter, Attagene multiplex mRNA; actives raise or lower the signal
How it was run: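 Endogenous transcription factor activity was captured through cis-promoter-driven reporters in transfected HepG2 cells. After 24 h exposure, reporter transcripts were quantified by RT-PCR with fluorescent capillary electrophoresis, and responses fitted both directions against DMSO.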

[19] = biological target: Hepatocyte nuclear factor 3-beta (Homo sapiens) (UniProt Q9Y261); test: ATG_FoxA2_CIS: Attagene CIS-FACTORIAL HepG2 Assay for human Forkhead box A2 (FOXA2) (AID 2282942); conditions: HepG2 cis-reporter transcription factor activity, 24 h; actives raise or lower the signal
Chain of Hepatocyte nuclear factor 3-beta (Homo sapiens) (Q9Y261 whole entry, looked up): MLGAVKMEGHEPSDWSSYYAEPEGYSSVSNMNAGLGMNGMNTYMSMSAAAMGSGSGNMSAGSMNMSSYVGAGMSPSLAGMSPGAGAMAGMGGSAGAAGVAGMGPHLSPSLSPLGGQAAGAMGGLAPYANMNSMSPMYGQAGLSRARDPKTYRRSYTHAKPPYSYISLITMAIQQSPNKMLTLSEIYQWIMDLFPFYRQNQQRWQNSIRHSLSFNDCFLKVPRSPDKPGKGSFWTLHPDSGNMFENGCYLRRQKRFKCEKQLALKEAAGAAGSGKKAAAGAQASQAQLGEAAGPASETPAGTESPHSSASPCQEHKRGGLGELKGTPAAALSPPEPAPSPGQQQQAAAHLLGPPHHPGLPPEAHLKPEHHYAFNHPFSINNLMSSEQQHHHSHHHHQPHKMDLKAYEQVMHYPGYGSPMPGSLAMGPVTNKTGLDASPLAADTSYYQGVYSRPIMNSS
How it was run: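 Transient MRTU transfection of HepG2 liver cells; 24 h treatment; total RNA → oligo(dT) RT → PCR → FAM primer extension → HpaI cut → CE. Bidirectional fit vs DMSO.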

Measured: AC50

O=S(=O)(Cl)C(F)(F)C(F)(F)C(F)(F)C(F)(F)C(F)(F)C(F)(F)C(F)(F)C(F)(F)F
inactive: [1] | [2] | [3] | [4] | [5] | [7] | [8] | [9] | [10] | [11] | [12] | [13] | [14] | [16] | [17] | [18]
active: [6] 57.3 µM | [15] 29.4 µM

Cc1ccc2c(c1)OCC(=O)CO2
inactive: [1] | [2] | [3] | [5] | [6] | [7] | [8] | [9] | [10] | [11] | [12] | [13] | [14] | [15] | [16] | [19] | [18]

CN(N=O)C(=O)N[C@@H]1[C@@H](O)[C@H](O)[C@@H](CO)O[C@@H]1O
inactive: [1] | [2] | [3] | [4] | [6] | [7] | [8] | [9] | [10] | [11] | [12] | [13] | [14] | [15] | [16] | [19] | [17] | [18]

CCc1ccc(C)nc1
inactive: [1] | [2] | [3] | [4] | [6] | [7] | [8] | [9] | [10] | [11] | [12] | [13] | [14] | [15] | [16] | [19] | [18]

CSc1ccc(Cl)cc1
inactive: [1] | [2] | [3] | [6] | [7] | [8] | [9] | [10] | [11] | [12] | [13] | [14] | [15] | [16] | [17] | [18]

O=C(O)C(F)(F)C(F)(F)C(F)(F)C(F)(F)C(F)(F)C(F)(F)C(F)F
inactive: [1] | [2] | [3] | [4] | [5] | [6] | [7] | [8] | [9] | [10] | [11] | [12] | [13] | [14] | [16] | [18]
active: [15] 64 µM

C=CC(=O)OCCC(F)(F)C(F)(F)C(F)(F)C(F)(F)F
inactive: [2] | [3] | [5] | [7] | [10] | [11] | [12] | [13] | [14] | [15] | [16] | [19] | [17] | [18]
active: [1] 17.1 µM | [4] 94 µM | [6] 213 µM | [8] 101 µM
